The record followed here is PubChem BioAssay (Tox21).

Results filed as inconclusive are left out. Unmarked numbers belong to inactive results. The source made the active and inactive calls. Calls come from the whole dose curve; as a rule, active = well fitted activation curve with a large enough effect in the signal ratio in the repeat runs (not every such curve was filed as active); inconclusive = weak or mixed curves, or effect the other way; inactive = no such curve, though single readings can be large or run the other way; the % refers to the signal ratio.
% is set by controls: 0 for no effect and ±100 for the full control effect.

Sequence of Peroxisome proliferator-activated receptor gamma (Homo sapiens) (P37231 whole entry, looked up): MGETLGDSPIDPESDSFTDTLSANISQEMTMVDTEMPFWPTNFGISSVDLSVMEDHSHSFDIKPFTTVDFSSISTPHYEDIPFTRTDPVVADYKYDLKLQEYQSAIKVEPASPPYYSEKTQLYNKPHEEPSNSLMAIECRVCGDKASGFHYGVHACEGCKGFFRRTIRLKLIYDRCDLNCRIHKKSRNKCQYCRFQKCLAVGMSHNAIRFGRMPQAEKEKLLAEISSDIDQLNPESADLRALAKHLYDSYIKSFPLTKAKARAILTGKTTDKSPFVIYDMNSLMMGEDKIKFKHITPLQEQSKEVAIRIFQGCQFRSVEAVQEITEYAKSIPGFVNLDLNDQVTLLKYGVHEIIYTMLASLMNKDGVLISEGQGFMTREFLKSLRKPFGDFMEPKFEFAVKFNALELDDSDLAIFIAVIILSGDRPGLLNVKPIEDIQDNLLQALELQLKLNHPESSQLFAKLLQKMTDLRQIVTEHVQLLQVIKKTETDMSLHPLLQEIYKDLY

The target of the test is Peroxisome proliferator-activated receptor gamma (Homo sapiens) (UniProt P37231). The experiment in a line: qHTS assay to identify small molecule agonists of the peroxisome proliferator-activated receptor gamma (PPARg) signaling pathway (AID 743094). The settings on record: HEK293H PPARg-UAS-bla, beta-lactamase FRET ratio, 17 h; series mostly up to 57 µM; activation: at the top concentration. From the text:
U.S. Tox21 Program National Center for Advancing Translational Sciences [NCATS] NIH Chemical Genomics Center [NCGC] U.S. Environmental Protection Agency [EPA] National Institutes of Environmental Health Sciences [NIEHS] National Toxicology Program [NTP] U.S. Food and Drug Administration [FDA] Tox21 Assay Overview: The peroxisome proliferator-activated receptors (PPARs) are lipid-activated transcription factors of the nuclear receptor superfamily with three distinct subtypes namely PPAR alpha, PPAR delta (also called PPAR beta) and PPAR gamma (PPARg). All these subtypes heterodimerize with Retinoid X receptor (RXR) and these heterodimers regulate transcription of various genes. PPAR-gamma receptor (glitazone receptor) is involved in the regulation of glucose and lipid metabolism. To identify the compounds that activate PPAR-gamma signaling, GeneBLAzer PPAR gamma UAS-bla HEK293H cell line (Invitrogen, Carlsbad, CA, USA) containing a beta-lactamase reporter gene under control of the control of an upstream activator sequence (UAS) stably integrated into HEK293H cells was used to screen Tox21 compound library.
Tox21 Assay Protocol Summary: PPARg-bla cells were dispensed at 3000 cells/6uL/well in 1536-well black wall/clear bottom plates using a Multidrop Combi (Thermo Fisher Scientific, Waltham, MA) dispenser. After the assay plates were incubated at 37C and 5% CO2 for 5 h, 23 nL of compounds dissolved in DMSO, positive controls or DMSO only was transferred to the assay plate by a Pintool station (Kalypsys, San Diego, CA). The assay plates were incubated at 37C for 17 h. After 1 uL of LiveBLAzerTM B/G FRET substrate was added using a Bioraptr Flying Reagent Dispenser (FRD) workstation (Beckman Coulter, Indianapolis, IN, USA), the plates were incubated at room temperature for 1 h, and fluorescence intensity was measured by an Envision plate reader (PerkinElmer, Shelton, CT).
A general note: qHTS replaces the single test concentration by a dilution series.
Take `CC(C)(C)OC(=O)c1ncn2c1[C@@H]1CCCN1C(=O)c1c(Br)cccc1-2`: the “activation” value was -4.61%.
The same measure, in the same setting: under `Cc1ccccc1CO[C@@H]1C[C@@]2(C(C)C)CC[C@]1(C)O2` stands 2.62%; under `CCOC(=O)NC(=S)Nc1ccccc1NC(=S)NC(=O)OCC`, 2.69%.
Consider `[Cl][Sn]([Cl])([Cl])[Cl]`, for which the “activation” value was 1.38% [at 78.9 µM].
The same measure, in the same setting: under `O=C(CCCN1CCC(n2c(=O)[nH]c3ccccc32)CC1)c1ccc(F)cc1` stands -3.99% [at 26.2 µM]; under `CC(C)[N+](=O)[O-]`, 0.859%; under `c1cc2c(c(N3CCNCC3)c1)OCCO2`, -2.15%.
Still for that read-out and setting: for `ClC(Br)Br` the value was 1.68%; for `COC(=O)C1=CCCN(C)C1`, 1.2%; for `CSc1ccc(C(=O)C(C)(C)N2CCOCC2)cc1`, -1.04%.
Same read-out and setting: for `OC(c1ccccc1)(c1ccccc1)C1CCNCC1` the value was -6.6% [at 26.2 µM].
Take `COC(=O)c1ccccc1S(=O)(=O)NC(=O)N(C)c1nc(C)nc(OC)n1`: the “activation” value is -1.4% [at 78.9 µM].
The same measure, in the same setting: for `CC1CCCCC1NC(=O)Nc1ccccc1` (stereo not given) the value was 3.5%; for `OC(c1ccc(F)cc1)(c1cncnc1)c1ccccc1Cl` (stereo not given), -5.31%.
Same read-out and setting: for `C[C@]1(O)CC[C@H]2[C@@H]3CCC4=CC(=O)CC[C@]4(C)[C@@]3(F)[C@@H](O)C[C@@]21C` the value was -0.895%.
The same measure, in the same setting: under `O=C1OC(c2ccc(O)c(S(=O)(=O)O)c2)(c2ccc(O)c(S(=O)(=O)O)c2)c2c(Br)c(Br)c(Br)c(Br)c21` stands -3.32%.
Regarding `CCCCc1ccc(O)cc1`, the “activation” value was -7.15%.
Same read-out and setting: under `CCOC(=O)CP(=O)(OCC)OCC` stands -4.59%.
The same measure, in the same setting: for `OCCBr` the value was 1.92%; for `O=C(Cc1ccccc1)OCc1ccccc1`, 3.52% [at 78.9 µM]; for `C[N+](=O)[O-]`, -3.67%.
The same measure, in the same setting: under `N#CC(O)c1ccccc1` (stereo not given) stands -5.51%; under `CCOc1nc(C(Cl)(Cl)Cl)ns1`, -0.0292%.
On to `CC(C)COP(=O)(OCC(C)C)OCC(C)C`, for which the “activation” value is -1.43%.
Same read-out and setting: under `Fc1ccc(C2(Cn3cncn3)OC2c2ccccc2Cl)cc1` (stereo not given) stands -9.5%; under `CC1(C(=O)Nc2ccc(O)c(Cl)c2Cl)CCCCC1`, -4.83%.
Still for that read-out and setting: for `CCCCOC(=O)c1ccccc1N` the value was 4.37% [at 78.9 µM]; for `OCCSCSCCO`, 3.78%.
The same measure, in the same setting: under `Clc1cccc(N2CCNCC2)c1` stands -7.71%.
For the molecule `C1CCC(C2CCCCC2)CC1`, the “activation” value was 7.64%.
The same measure, in the same setting: for `Oc1c(Cl)cccc1Cl` the value was 0.945%.
Turning to `COc1cc2c(cc1OC)[C@@]13CCN4CC5=CCO[C@H]6CC(=O)N2[C@H]1[C@H]6[C@H]5C[C@H]43`, the result was inactive.
For the molecule `O=P(O)(Oc1ccccc1)Oc1ccccc1`, the “activation” value was 3.86%.
Same read-out and setting: for `CC(COc1ccc(Oc2ccccc2)cc1)Oc1ccccn1` (stereo not given) the value was -1.11%.
On the same count and under the same terms, for `O=[N+]([O-])c1cccc2cccnc12` the value was 1.05% [at 78.9 µM]; for `O=C1c2ccccc2C(=O)c2ccccc21`, -0.217%.
Regarding `CCN(CC)C(=O)[C@@H]1C=C2c3cccc4[nH]cc(c34)C[C@H]2N(C)C1`, the outcome was inactive.
With `CNC(=O)Oc1ccccc1C1OCCO1`, the “activation” value was 4.94%.
With `CCOC(=O)/C=C(C)/C=C/C[C@@H](C)CCCC(C)C`, the outcome was inactive.
With `CC(Cl)(Cl)[N+](=O)[O-]`, the “activation” value was 0.66%.
